According to paper PMC4552634, “A New Set of Chemical Starting Points with Plasmodium falciparum Transmission-Blocking Potential for Antimalarial Drug Discovery” (PLoS ONE, 2015):
Read-outs that look alike come from different tables or passages of the source. In all, about 13,000 compounds went through this assay and about 3,200 (25%) showed an effect of 50% or more. Some of the results follow.

Test system: P. falciparum stage V gametocytes
Design: BacTiter-Glo ATP luminescence viability of purified stage V gametocytes in 384-well plates, per cent inhibition versus DMSO
Conditions: 48 h, 5 µM, inhibitor

SMILES | % Inhibition [%] | % Inhibition (% Inhibition) [%]
Nc1ncc(-c2ccc(Br)cc2)c(N)n1 [TCMDC-125524] | -3.505 | –
CCc1nc(N)nc(N)c1-c1ccc(F)cc1 [TCMDC-137722] | 5.569 | –
Cc1[nH]c(C)c(Cc2ccc(Oc3ccc(OC(F)(F)F)cc3)cc2)c(=O)c1Br [TCMDC-134530] | -23.78 | –
COc1ccc(C(=O)C2CCN(CCCCNC(=O)c3ccc(NC(=O)c4ccc(Cl)cc4)cc3)CC2)c(OC)c1 [TCMDC-138625] | -32.94 | –
O=C(Nc1ccc(N2CCN(Cc3ccccc3Cl)CC2)cc1)c1ccc([N+](=O)[O-])o1 [TCMDC-125230] | 2.358 | –
Cc1cccc2[nH]c(-c3cccc(-c4ccc(NC(=O)COC(C)C)cc4)c3)nc12 [TCMDC-137038] | 26.32 | –
CCN(CC)CCN(Cc1ccc(-c2ccc(C(F)(F)F)cc2)cc1)C(=O)Cn1cc(CCCc2cccc(F)c2F)c(=O)c2ccccc21 [TCMDC-141331] | 81.22 | –
Fc1ccc2nc(-c3ccc(-c4ccc(CNCCc5ccncc5)cc4)s3)[nH]c2c1 [TCMDC-132848] | -14.58 | –
NC1=NC(c2ccccc2)(c2cccc(O)c2)C(=O)N1CCCc1ccccc1 (centres unmarked) [TCMDC-132352] | – | -21.91
COc1ccc(Nc2ncc3c(-c4cccc(NC(=O)Cc5cccnc5)c4)c[nH]c3n2)cc1OC [TCMDC-135285] | -50.17 | –
Cc1cc(N[C@@H](Cc2ccccc2)C(=O)NCCc2ccccc2)nc(NCc2ccccc2C)n1 [TCMDC-134907] | -0.7865 | –
OCC(CO)(CO)NCc1ccc2c3c(cccc13)-c1ccccc1-2 [TCMDC-137877] | -8.777 | –
N#Cc1ccc2c(c1)CN(C1CCC(NC(=O)c3cc(-c4ccc(Cl)cc4)cs3)CC1)CCC2 (centres unmarked) [TCMDC-133504] | 5.468 | –
Cc1[nH]c2c(c(=O)c1Cl)-c1ccc(Oc3cccc(C(F)(F)F)c3)cc1C2=O [TCMDC-136022] | 56.81 | –
CCn1c(-c2nc(-c3ccnc(N4CCN(C)CC4)c3)cnc2N)nc2cc(S(C)(=O)=O)ccc21 [TCMDC-134155] | 31.49 | –
CCCN(CCC)C(C)CCC(C)Nc1c2ccc(Cl)cc2nc2ccc(OC)cc12 (centres unmarked) [TCMDC-137516] | 50.36 | –
C=CC[C@@H](C(=O)OCC)[C@@H]1[C@@H](N(CC=C)C(=O)OC(C)(C)C)CCN1C(=O)OCc1ccccc1 [TCMDC-132035] | 7.25 | –
O=C(/C=C/c1ccc(Cl)c(Cl)c1)NCCCCCCN1CCN(C(=O)Nc2ccc(F)c(Cl)c2)CC1 [TCMDC-135833] | -83.03 | –
Cc1cccc2[nH]c(-c3cccc(-c4cccc(NC(=O)Nc5ccc(Cl)c(Cl)c5)c4)c3)nc12 [TCMDC-133277] | -37.89 | –
CCOCCCn1c(=N)c(C(=O)NC(C)c2ccccc2)cc2c(=O)n3cccc(C)c3nc21 (centres unmarked) [TCMDC-124348] | 9.74 | –
O=C(Nc1cccc(CN2CCCN(CC3CCCCC3)CC2)c1)c1ccc(Cl)c(Cl)c1 [TCMDC-141818] | -34.63 | –
O=C(Nc1ccc(-c2ccccc2)s1)N[C@H]1CCN(Cc2ccc(OCCCN3CCCCC3)cc2)C1 [TCMDC-141789] | 86.03 | –
COc1cccc(-c2cc(C(=O)Nc3ccc4nc(-c5ccccc5)[nH]c4c3)[nH]n2)c1 [TCMDC-134319] | 8.642 | –
